# Data: PubChem BioAssay
# The source made the active and inactive calls. Unless noted, no rule for the calls is given here.
# Columns and labels:
# [1] = HepG2 liver cancer cell viability effects, profiling panel, resazurin fluorescence, 24 h, PK04 Diversity Set (AID 1172); conditions: higher = more signal
# [2] = basal S. cerevisiae growth modulation, no modifier, primary screen, OD600, strain BY4716, 24 h, basal condition (AID 1173); conditions: OD600, 24 h, higher = more signal, called active from +8 up or from −8 down
# [3] = MM1S myeloma cell viability, profiling panel, resazurin fluorescence, basal, 24 h, PK04 Diversity Set (AID 1174); conditions: higher = more signal, called active from +8 up or from −8 down;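 also: MM1S multiple myeloma cell line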
# [4] = molecular target: Dihydroorotate dehydrogenase (quinone), mitochondrial (Plasmodium falciparum (isolate 3D7)) (UniProt Q08210); assay: PfDHODH enzyme inhibitors, primary screen, biochemical, C-terminal His tag, absorbance 600 nm (AID 1175); conditions: DCIP absorbance 600 nm, higher = more signal, called active from +8 up or from −8 down;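 also: recombinant parasite enzyme with a five histidine tag at its C terminus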
# [5] = P. aeruginosa biofilm formation inhibitors, primary screen, strain PAO1, LB-PBS medium, absorbance 600 nm (AID 1176); conditions: P. aeruginosa PAO1 growth/biofilm, A600, 12 h; higher = more signal
# [6] = S. cerevisiae RM11-1a growth modifiers, primary screen, strain RM11-1a, OD600, basal, 24 h (AID 1177); conditions: OD600, 24 h, higher = more signal, called active from +8 up or from −8 down;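 also: cultures grown under basal conditions with no added stressor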
# [7] = E. coli acrAB mutant growth effects, primary screen, E. coli filamentation inducers, strain DRC39, OD650, 24 h (AID 1178); conditions: higher = more signal, called active from +8 up or from −8 down;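 also: growth measured as culture turbidity by optical density at 650 nm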
# [8] = E. coli acrAB mutant growth effects, primary screen, E. coli filamentation inducers, strain DRC39, OD650, 48 h (AID 1179);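 also: screen aims at cell division blockers that make cells filament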; conditions: E. coli DRC39 delta-acrAB growth, higher = more signal, called active from +8 up or from −8 down
# [9] = RPMI8226 myeloma cell viability, profiling panel, resazurin fluorescence, basal, 24 h, PK04 Diversity Set (AID 1180); conditions: higher = more signal;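 also: RPMI8826 multiple myeloma cell line at 5000 cells per well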
# [10] = molecular target: E3 ubiquitin-protein ligase XIAP (Homo sapiens) (UniProt P98170); assay: XIAP binders, primary screen, biophysical, small-molecule microarray, fluorescence 635 nm (AID 1181); conditions: small-molecule microarray binding, higher = more signal;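 also: score merges 667 nm emission and signal to noise over triplicate slides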
# [11] = tested on: XIP peptide (Xip251-270) binding; assay: small-molecule binders of XIP peptide, primary screen, biochemical, small-molecule microarray, fluorescence 635/667 nm, 0.1 µg/mL protein (AID 1182); conditions: fluorescent protein binding, 635 nm, higher = more signal, called active from +8 up or from −8 down
# XIP peptide (Xip251-270) = assay: small-molecule binders of XIP peptide, primary screen, biochemical, small-molecule microarray, fluorescence 635/667 nm, 0.5 µg/mL protein (AID 1183); conditions: small-molecule microarray binding, fluorescence 635 nm; higher = more signal
# [12] = Plasmodium falciparum growth inhibition, primary screen, strain 3D7, DAPI fluorescence, 100 nL (AID 1184);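 also: parasites grown inside human red blood cells in medium with human serum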; conditions: P. falciparum 3D7 growth, 3 d, higher = more signal
# [13] = molecular target: Homeobox protein Hox-A13 (Mus musculus) (UniProt Q62424); assay: inhibitors of HoxA13-DNA binding, primary screen, biochemical, fluorescence polarization, labeled oligonucleotide (AID 1185); conditions: 15 min, higher = more signal, called active from +8 up or from −8 down
# [14] = inhibitors of hydroxyurea-induced Chk1 phosphorylation, primary screen, imaging, HeLa, phospho-Chk1 antibody, percent positive cells (AID 1186); conditions: hydroxyurea-induced phospho-Chk1 immunofluorescence imaging, higher = more signal
# [15] = inhibitors of hydroxyurea-induced Chk1 phosphorylation, primary screen, imaging, HeLa, phospho-Chk1 nuclear intensity (AID 1187); conditions: hydroxyurea-induced phospho-Chk1 immunofluorescence imaging, higher = more signal
# Chain of Dihydroorotate dehydrogenase (quinone), mitochondrial (Plasmodium falciparum (isolate 3D7)) (Q08210 whole entry, looked up): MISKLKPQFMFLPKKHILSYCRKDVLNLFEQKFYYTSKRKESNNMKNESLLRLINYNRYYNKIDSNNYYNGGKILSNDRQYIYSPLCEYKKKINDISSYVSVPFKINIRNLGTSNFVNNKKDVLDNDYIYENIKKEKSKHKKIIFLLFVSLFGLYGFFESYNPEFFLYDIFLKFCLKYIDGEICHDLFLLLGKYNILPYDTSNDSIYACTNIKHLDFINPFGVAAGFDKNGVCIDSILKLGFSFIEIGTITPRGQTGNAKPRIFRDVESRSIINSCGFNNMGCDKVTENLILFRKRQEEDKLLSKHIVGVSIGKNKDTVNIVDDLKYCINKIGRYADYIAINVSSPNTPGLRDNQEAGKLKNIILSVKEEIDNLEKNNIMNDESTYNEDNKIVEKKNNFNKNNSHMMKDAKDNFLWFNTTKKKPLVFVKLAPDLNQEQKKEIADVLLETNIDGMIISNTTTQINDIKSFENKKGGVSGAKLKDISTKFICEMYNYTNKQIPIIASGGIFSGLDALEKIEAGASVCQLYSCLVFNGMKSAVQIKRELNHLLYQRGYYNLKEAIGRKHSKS
# Chain of Homeobox protein Hox-A13 (Mus musculus) (Q62424 whole entry, looked up): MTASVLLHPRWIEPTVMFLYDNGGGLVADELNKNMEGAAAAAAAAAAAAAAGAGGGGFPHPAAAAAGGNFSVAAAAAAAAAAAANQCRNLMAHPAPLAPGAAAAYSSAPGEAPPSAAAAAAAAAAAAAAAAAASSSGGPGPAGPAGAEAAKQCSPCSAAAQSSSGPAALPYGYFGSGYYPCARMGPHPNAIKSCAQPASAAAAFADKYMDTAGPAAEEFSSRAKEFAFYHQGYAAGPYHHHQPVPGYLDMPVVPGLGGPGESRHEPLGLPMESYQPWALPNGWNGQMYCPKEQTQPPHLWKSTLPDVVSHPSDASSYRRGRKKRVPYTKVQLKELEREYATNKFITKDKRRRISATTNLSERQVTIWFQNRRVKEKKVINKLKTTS
# Chain of E3 ubiquitin-protein ligase XIAP (Homo sapiens) (P98170 whole entry, looked up): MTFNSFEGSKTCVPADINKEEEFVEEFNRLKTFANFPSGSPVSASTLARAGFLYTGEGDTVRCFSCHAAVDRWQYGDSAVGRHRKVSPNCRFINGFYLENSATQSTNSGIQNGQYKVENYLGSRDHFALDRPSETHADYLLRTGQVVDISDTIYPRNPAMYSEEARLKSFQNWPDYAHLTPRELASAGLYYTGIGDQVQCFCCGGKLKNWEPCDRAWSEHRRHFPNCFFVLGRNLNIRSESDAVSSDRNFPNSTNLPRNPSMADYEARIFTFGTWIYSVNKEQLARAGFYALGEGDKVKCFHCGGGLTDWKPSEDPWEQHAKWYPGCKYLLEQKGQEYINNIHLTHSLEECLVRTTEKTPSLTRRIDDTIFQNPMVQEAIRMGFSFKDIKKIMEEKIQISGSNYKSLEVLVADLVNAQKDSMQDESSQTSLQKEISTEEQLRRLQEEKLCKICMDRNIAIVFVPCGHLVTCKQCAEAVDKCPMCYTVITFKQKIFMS
SMILES,z-score [1],z-score [2],z-score [3],composite z-score [4],z-score [5],z-score [6],z-score [7],z-score [8],z-score [9],composite z-score [10],composite z-score [11],composite z-score (XIP peptide (Xip251-270)),z-score [12],z-score [13],z-score [14],z-score [15]
C=CCC(OC(C)=O)[C@@H]1[C@@H](N(Cc2cccc3ccccc23)C(=O)Cc2ccc(OC)cc2)c2cc(OCCCO)ccc2N1C(=O)c1ccc2ccccc2n1 (stereo partly drawn),0.602,0.0243 (inactive),-0.415 (inactive),-0.175 (inactive),-0.145 (inactive),-0.212 (inactive),0.884 (inactive),0.284 (inactive),0.0309,0.343,1.24 (inactive),-0.248,-2.54,-2.7 (inactive),-2.34 (inactive),-1.44 (inactive)
COc1ccc([Si](C)(C)[C@@H]2[C@@H](CCO)O[C@]3(C(=O)N(Cc4ccc(N5CCCCC5=O)cc4)c4ccccc43)[C@H]2C)cc1,-0.723,-0.173 (inactive),-0.75 (inactive),-3.05 (inactive),1.45 (inactive),2.69 (inactive),1.99 (inactive),1.14 (inactive),-2.24,-0.184,2.99 (inactive),0.769,-2.69,-5.03 (inactive),-0.913 (inactive),0.261 (inactive)
COC(=O)[C@@]1(Cc2ccc(F)cc2)[C@H]2c3cc(C(=O)N(C)C)n(CCc4ccc(O)c(OC)c4)c3C[C@H]2CN1C(=O)c1ccccc1,-0.275,0.358 (inactive),-0.0883 (inactive),0.124 (inactive),-0.263 (inactive),0.898 (inactive),-0.952 (inactive),-0.574 (inactive),0.28,-0.196,-0.327 (inactive),-0.277,0.845,-0.562 (inactive),-0.47 (inactive),-0.964 (inactive)
CC(CO)N1C(=O)[C@@H]2[C@H]3C(=O)OCC=C[C@H]3OC23C=CCN(CCN2CCOCC2)C(=O)[C@@H]13 (stereo partly drawn),0.0843,0.0245 (inactive),-0.622 (inactive),-0.0564 (inactive),-0.649 (inactive),-0.169 (inactive),-0.55 (inactive),-0.733 (inactive),-0.266,-0.0046,-0.0198 (inactive),0.154,0.177,-5.37 (inactive),-0.259 (inactive),-0.252 (inactive)
C=CCC(OC(C)=O)[C@@H]1[C@@H](N(Cc2ccc(-c3ccccc3)cc2)C(=O)Cc2ccc(F)cc2)c2cc(OCCCO)ccc2N1C(=O)Cc1ccc(OC)cc1 (stereo partly drawn),-0.939,0.637 (inactive),0.0774 (inactive),-0.433 (inactive),-0.431 (inactive),0.313 (inactive),-0.455 (inactive),-0.14 (inactive),-0.103,0.0757,0.0187 (inactive),-0.308,-0.939,-2.3 (inactive),-0.245 (inactive),-0.23 (inactive)
C=C[C@@H](COC(C)=O)N(C(=O)OC(C)(C)C)S(=O)(=O)c1ccc(Br)cc1,-0.19,-3.49 (inactive),-2.19 (inactive),-1.25 (inactive),-0.938 (inactive),0.317 (inactive),-0.0872 (inactive),0.499 (inactive),-0.288,0.0618,0.805 (inactive),0.546,0.573,-2.35 (inactive),-0.506 (inactive),-0.474 (inactive)
C=CCOC(=O)[C@H]1[C@@H]2C(=O)O[C@@H](c3ccccc3)[C@@H](c3ccccc3)N2[C@@H](c2ccc(OCCOC(=O)[C@@H]3C[C@@H]4C(=O)N[C@@H](CCCCN(C)C)C(=O)N4[C@@H]3c3ccc(O)cc3)cc2)[C@]12C(=O)Nc1ccccc12,-2.65,-1.48 (inactive),0.0862 (inactive),-1.52 (inactive),1.07 (inactive),0.0694 (inactive),-1.05 (inactive),-0.628 (inactive),0.313,-0.0172,2.41 (inactive),0.878,0.0953,4.03 (inactive),-0.768 (inactive),-0.475 (inactive)
O=C1c2ccccc2[C@](Cc2ccccc2I)(C(=O)NCC(F)(F)F)[C@H](c2ccc(CO)cc2)N1C1CCCCC1,-0.46,-0.754 (inactive),0.247 (inactive),-1.11 (inactive),0.127 (inactive),0.234 (inactive),0.739 (inactive),0.743 (inactive),-0.581,0.129,0.759 (inactive),0.841,-1.14,-3.97 (inactive),-0.68 (inactive),-0.11 (inactive)
CCOC(=O)C[C@H]1[C@H](OC(=O)c2ccccc2-c2ccccc2)[C@@H](NC(=O)c2ccc(-c3ccccc3)cc2)c2cc(OCCCO)ccc2N1C(=O)c1ccc2ccccc2n1,-0.0523,0.662 (inactive),0.128 (inactive),-0.0558 (inactive),0.318 (inactive),0.752 (inactive),-0.447 (inactive),-0.0565 (inactive),0.636,0.0891,-0.07 (inactive),0.421,-0.557,-1.48 (inactive),-0.145 (inactive),-0.0265 (inactive)
O=C1O[C@H](c2ccccc2)[C@H](c2ccccc2)N2[C@H]1[C@@H](C(=O)Nc1nc3ccccc3s1)[C@]1(C(=O)Nc3ccc(C#CC4(O)CCCCCC4)cc31)[C@H]2c1ccccc1OCCO,0.162,1.49 (inactive),-3.4 (inactive),-1.28 (inactive),3.52 (inactive),2.74 (inactive),-0.295 (inactive),-0.508 (inactive),-5.13,0.25,0.0536 (inactive),0.812,-2.09,2.05 (inactive),0.66 (inactive),0.976 (inactive)
CO[C@H]1O[C@H](CO)[C@@H](OC(=O)Nc2ccc3c(c2)OCO3)[C@H](OC(=O)c2cc3ccccc3[nH]2)[C@H]1OC(=O)c1cc2ccccc2[nH]1,-2.92,-0.237 (inactive),-3.48 (inactive),-1.53 (inactive),0.69 (inactive),-0.81 (inactive),0.387 (inactive),1.42 (inactive),-3.84,0.151,0.472 (inactive),0.374,-0.603,-4.88 (inactive),-0.308 (inactive),-0.227 (inactive)
O=C1NC(=O)C2C1C=CC(C(O)CCc1ccccc1)N2Nc1ccc(Cl)cc1Cl (stereo not drawn),-1.24,-3.34 (inactive),-1.59 (inactive),-0.596 (inactive),0.667 (inactive),-0.385 (inactive),-0.172 (inactive),-0.611 (inactive),-1.77,0.178,0.157 (inactive),0.284,1.5,-5.96 (inactive),0.738 (inactive),0.185 (inactive)
COc1ccc(NC(=O)O[C@H]2[C@H](OC(=O)Nc3ccccc3)[C@H](OC(=O)Nc3ccccc3)[C@@H](OC)O[C@@H]2CO)cc1,-1.05,0.593 (inactive),-1.49 (inactive),1.59 (inactive),0.509 (inactive),0.767 (inactive),0.124 (inactive),0.0606 (inactive),-0.936,-0.0599,0.635 (inactive),0.934,-2.37,-6.24 (inactive),0.131 (inactive),0.288 (inactive)
COC(=O)c1nc2oc1CC[C@@H](CO)NC(=O)N(C)Cc1cnnn1C[C@H](Cc1ccccc1)NC2=O,0.841,-1.07 (inactive),1.09 (inactive),-0.288 (inactive),0.383 (inactive),0.477 (inactive),0.218 (inactive),1.12 (inactive),1.47,-0.148,0.618 (inactive),0.944,1.06,-0.449 (inactive),-0.517 (inactive),-0.393 (inactive)
COCCOC(=O)N1C(=O)[C@@]2(c3cc(C#Cc4ccc(OC)cc4)ccc31)[C@H](c1ccccc1OCCO)N1[C@H](c3ccccc3)[C@H](c3ccccc3)OC(=O)[C@H]1[C@@H]2C(=O)N1CCCCCCC1,0.457,1.29 (inactive),0.0229 (inactive),-1.26 (inactive),3.49 (inactive),1.84 (inactive),-0.398 (inactive),0.118 (inactive),0.504,0.223,1.93 (inactive),0.319,-2.02,4.73 (inactive),-0.434 (inactive),-0.648 (inactive)
O=C1O[C@H](c2ccccc2)[C@H](c2ccccc2)N2[C@H]1[C@@H](C(=O)N1CCN(c3ncccn3)CC1)[C@]1(C(=O)Nc3ccc(C#CC4(O)CCCCCC4)cc31)[C@H]2c1ccc(OCCO)cc1,0.204,1.82 (inactive),-0.484 (inactive),-0.884 (inactive),3.52 (inactive),3.34 (inactive),-0.427 (inactive),-0.0689 (inactive),0.478,0.258,2.51 (inactive),0.781,-2.13,0.271 (inactive),0.354 (inactive),0.527 (inactive)
CC(C)OC(=O)C=C1C[C@@H](c2ccc(C(F)(F)F)cc2)O[C@@H](c2ccc(C(F)(F)F)cc2)O1,0.54,-5.34 (inactive),0.533 (inactive),-1.4 (inactive),0.257 (inactive),-1.93 (inactive),0.2 (inactive),1.41 (inactive),0.0779,0.371,0.416 (inactive),0.567,-0.266,-3.22 (inactive),-0.272 (inactive),0.0075 (inactive)
COC(=O)[C@@]1(Cc2ccccc2)[C@H]2c3cc(C(=O)N(C)C)n(CCc4ccc(O)c(OC)c4)c3C[C@H]2CN1C(=O)c1ccccc1,0.0393,0.483 (inactive),-0.207 (inactive),-0.487 (inactive),0.454 (inactive),0.194 (inactive),-0.514 (inactive),-0.253 (inactive),0.0379,-0.0373,0.132 (inactive),-0.358,0.692,-0.394 (inactive),0.727 (inactive),0.652 (inactive)
